Data from PubChem BioAssay AID1628 (Sanford-Burnham Center for Chemical Genomics, 2009).
Out of some 190,000 compounds screened, about 930 (0.49%) were called active. The list shows a part of the results. Results with a measured potency or affinity are listed apart. A number with no mark means an inactive call.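 How the source made its calls: active means z-score of insulin promoter reporter brightness in nuclei below -3 at 5 µM, with at least 500 cells counted; inconclusive means wells with under 500 cells, flagged as toxic or sparse; inactive means the rest.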

Experiment: insulin promoter down-regulators in MIN6 cells, imaging, high-content screening, mouse beta cells (AID 1628)
Conditions: MIN6 insulin promoter GFP reporter, at 5 µM, active compounds read low

Row | SMILES | z-score
1 | C=CCN1C(=O)c2cccc3c(N4CCCCC4)ccc(c23)C1=O | 5.61
2 | c1ccc(CNc2cnccn2)cc1 | 1.28
3 | O=C(OCN1C(=O)c2ccccc2C1=O)c1ccco1 | -1.25
4 | CCOc1ccc(NC(=S)N2CCC(N(C)CC3CCCO3)CC2)cc1 (stereo not given) | 3.59
5 | CCn1ncc(Br)c1C(=O)Nc1sc2c(c1C(N)=O)CCC2 | 3.46
6 | CCN(CC)c1ccc(/C=C(\C#N)C(=O)c2ccc(Br)cc2)cc1 | 3.66
7 | CC(=O)c1n[nH]nc1Nc1nc(C)cc(C)n1 | 0.61
8 | O=[N+]([O-])c1ccc(N/N=C/c2ccc[nH]2)cc1 | 12.9
9 | O=C(C1CC1)N1CCC(c2nc(-c3ccc(S(=O)(=O)NCC4CCCO4)cc3)no2)CC1 (stereo not given) | -7.53 (active)
10 | COc1ccc(OC)c(C2=NOC(C(=O)NCC3CCCO3)C2)c1 (stereo not given) | 3.67
11 | CC1CCN(S(=O)(=O)c2ccc(NC(=O)N3c4ccccc4Sc4ccccc43)cc2)CC1 | -3.77 (active)
12 | N#CCc1nc(CSc2nc3ccccc3s2)cs1 | 4.03
13 | COc1c2c(nc3ccccc13)OC(C(C)(O)COC(C)=O)C2 (stereo not given) | 3.26
14 | O=C(CN1CCN(Cc2ccc(Cl)cc2)C1=O)NCCCN1CCN(c2ccc(F)cc2)CC1 | -4.01 (active)
15 | C[n+]1cc(C(=O)N2CCCCC2)ccc1/C=C/c1c[nH]c2ccccc12 | 3.95
16 | Oc1ccc(CN2CCC(Cc3ccccc3)CC2)c2cccnc12 | -5.12 (active)
17 | N#Cc1c(NC(=S)NC(=O)c2ccccc2)sc2c1CCN(CCc1ccccc1)C2 | 5.28
18 | CC(C)OC(=O)c1c2c(n3ccccc13)C(=O)c1ccccc1C2=O | 11.7
19 | CC(C)NC(=O)/C(C#N)=C/c1ccc(N(C)C)o1 | 9.4
20 | CCOC(=O)c1ccc(NC(=O)C2(c3ccc(OC)cc3)CCCC2)cc1 | -5.09 (active)
21 | C=C(C)c1cccc(C(C)(C)NC(=O)NCC2COCCO2)c1 (stereo not given) | 0.86
22 | Cc1cc(N2CCC(C(=O)N3CCN(c4cccc(C)c4C)CC3)CC2)n2ncnc2n1 | -4.36 (active)
23 | N/C(=N\OC(=O)N1c2ccccc2Sc2ccccc21)c1ccccc1 | -3.28 (active)
24 | CN(C)S(=O)(=O)c1ccc(NC(=O)C2COc3ccccc3O2)cc1 (stereo not given) | 2
25 | COCCNC(=O)Cc1ccc(F)cc1 | 3.03
